Bioassay records deposited in PubChem BioAssay by National Center for Advancing Translational Sciences (NCATS).
Most compounds without a hit are left out; they make up all but 7.3% or so of the library.
FMDV antiviral = High Throughput Screening for Foot and Mouth Disease Virus Antivirals; FMDV antiviral cell-based qHTS; AID 1159524, 2015; Potency, µM (doses to about 57.9 µM), for inactives: top-dose activity change, negative = inhibition, usual class: inhibitors; hit rate 1.2% among 410,000; calls by dose curve; tested in HEK293T cells; note: read-out not given here; potency is the fitted concentration of half-maximal effect; nearly all actives have a fitted effect of over 45% in size
HCMV antiviral = qHTS Assay for inhibitors of the human cytomegalovirus (HCMV) | HFF cells, HCMV-luciferase reporter, 72 h; active compounds read low | activity change, negative = inhibition, % at 57.5 µM | hit rate 4.5% among 410,000; in the data active = activity change below about -60%; inconclusive = no clear call, values can overlap the other calls; inactive = above about -39%
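Screen run at 2 compound doses on HFFs infected with reporter HCMV, MOI 1 PFU/cell. Luciferase activity from cell lysates at 72 h post infection gave inhibition relative to buffer-only and Salinomycin wells.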
Vaccinia mCherry = qHTS for Stage-Specific Inhibitors of Vaccinia Orthopoxvirus: mCherry Reporter Primary qHTS; hit rate 0.63% among 310,000; Potency, µM (highest dose often 36.5 µM), inactives show at the top dose activity change, negative = inhibition, hits mostly inhibitors; Vaccinia virus mCherry reporter infection, fluorescence; calls by dose curve; tested in A549 cells; note: potency is the fitted concentration of half-maximal effect; nearly all actives have a fitted effect of over 35% in size
HCV inh = qHTS Assay for Inhibitors of Hepatitis C Virus (HCV); hit rate 3.4% among 340,000; Huh7.5.1 HCVcc-Cre infection, luciferase reporter, 44 h; Potency, µM (doses to about 41.8 µM), for inactives: top-dose activity change, negative = inhibition, hits mostly inhibitors; active = well fitted inhibition curve with a large enough effect; inconclusive = small, poorly fitted or top-dose-only effect, or another doubt; inactive = no such curve, though single readings can be large or run the other way; note: potency is the fitted concentration of half-maximal effect
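Compounds are dispensed onto cells plated 4 h earlier at 1,000 per well, with HCVcc-Cre virus (about 0.5 moi) added next. Following 44 h of culture, luminescent signal is measured for 15 sec after 15 min with substrate at room temperature.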
Vaccinia Venus = qHTS for Stage-Specific Inhibitors of Vaccinia Orthopoxvirus: Venus Reporter Primary qHTS; hit rate 0.46% among 330,000; Vaccinia virus Venus reporter expression, fluorescence; Potency, µM (titrated, usually from 36.5 µM), for inactives: at the top dose activity change, negative = inhibition, most hits filed as inhibitors; calls by dose curve; tested in A549 cells; note: potency is the fitted concentration of half-maximal effect; nearly all actives have a fitted effect of over 30% in size
Starred values were filed as active, the others as inactive; i = inactive; ? = inconclusive; / = not tested or not shown; [ ] = another dose, or the depositor's remark. % is set by controls: 0 for no effect and ±100 for the full control effect.

SMILES	FMDV antiviral	HCMV antiviral	Vaccinia mCherry	HCV inh	Vaccinia Venus
CC(=O)N1CCN(Cc2nc3cc(NC(=O)c4ccccc4C)ccc3n2C)CC1	-11%	27	/	-12%	-14%
CC12CCC(C/C1=N\OC(=O)c1ccc(F)cc1)C2(C)C (stereo unspecified)	-2%	-6	/	15%	/
Cc1cccc(Cn2nnc3c2C(=O)c2ccccc2C3=O)c1	?	-100*	/	?	/
Cc1cc(C)cc(-n2c3ccc(NC(=O)Cc4cccc5ccccc45)cc3c(=O)n2C)c1	-6%	-71*	6%	/	-27%
CN1CCN(S(=O)(=O)c2ccc([N+](=O)[O-])cc2)CC1	-15%	-9	/	10%	/
O=C(c1c2c(nc3ccccc13)C(=O)N(C1CCCCC1)C2)N1CCN(c2ccc(F)cc2)CC1	-28%	33	-18%	/	-15%
Cc1nc2ccccc2c2oc(C(=O)NC3CC3)cc12	-18%	-36	-2%	-29%	-4%
COc1ccc(NC(=O)CSc2ccc(-c3ccccn3)nn2)cc1OC	-9%	1	-8%	2%	-3%
O=C(CCCSc1nnc(SCCCC(=O)c2ccc(F)cc2)s1)c1ccc(F)cc1	/	-16	?	10µM*	11µM*
COc1ccc(N2C(=O)CCSC23C(=O)N(Cc2ccc(F)cc2)c2ccccc23)cc1 (stereo unspecified)	-14%	?	11µM*	/	?
COc1ccc(Br)c(/C=N/NC(=O)COc2ccc(-c3ccccc3)cc2)c1	7%	16	-13%	7.9µM*	-1%
CC1C(=O)N(Cc2cn(CCC3OCCCO3)nn2)CCS(=O)(=O)N1Cc1ccc(-c2ccc(Cl)c(Cl)c2)cc1 (stereo unspecified)	?	-92*	-29%	/	?
COc1cc(C(=O)Oc2ccccc2/C=N/NC(=O)c2ccc(Cl)cc2Cl)cc(OC)c1OC	15%	-100*	/	?	?
Cc1cccc(NS(=O)(=O)c2c(C)nc3scc(C)n3c2=O)c1	20%	-70*	-27%	-2%	-21%
CC(C)COc1ccc(CNC(=S)NCc2ccccc2)cc1	/	-82*	-24%	?	-23%
COCCN=c1scc(-c2cccs2)n1/N=C/c1ccc(O)c(O)c1O	1%	-38	11µM*	?	?
CCN1CCN(CCNC(=O)c2ccc3c(c2)N(Cc2ccc(F)cc2)C(=O)/C(=C/c2ccccc2)S3)CC1	6%	-81*	?	?	?
Cc1cnc(-n2ncc(C(=O)NCc3cccnc3)c2C)nc1-c1ccc(F)cc1	-26%	/	?	/	-29%
CCC(C)NC(=O)C1CCC(CNS(=O)(=O)c2ccc3c(c2)CC(C)N3C(C)=O)CC1 (stereo unspecified)	6%	-28	-5%	-11%	-10%
COCC(=O)Nc1cc(C(=O)N[C@H]2CCCCNC2=O)c2c(c1)nc(-c1ccncc1)n2C	2%	/	-4%	/	0%
Cc1ccccc1C(=O)N1CCC2CC1c1cc(Cl)ccc12 (stereo unspecified)	-5%	2	i	10%	-15%
COc1cccc(C2=C(C(C)=O)Sc3nnc(C4CCCCC4)n3N2C(C)=O)c1	0%	-73*	?	/	?
Clc1ccc2ncc(-c3nnnn3-c3ccccc3)c(-c3ccccc3)c2c1	0%	-36	/	2.8µM*	/
Cc1ccc(Cn2c(SCc3cccnc3)nc3c2c(=O)n(C)c(=O)n3C)cc1	/	33	-29%	?	-10%
NC(=O)Nc1ccc(C(=O)N2CCN(S(=O)(=O)Cc3ccccc3)CC2)cc1	-12%	5	/	24%	/
SMILES	FMDV antiviral	HCMV antiviral	Vaccinia mCherry	HCV inh	Vaccinia Venus
CC(Nc1oc(-c2ccc(COc3ccccc3)o2)nc1C#N)c1ccccc1 (stereo unspecified)	-13%	-79*	?	/	-29%
COc1ccc(/C=N/Nc2cc(C)nc3ccc(Br)cc23)cc1	-29%	-98*	?	6.3µM*	-30%
Cc1cc(C)c(NC(=O)Cc2csc(C)n2)c(Cl)c1	5%	-61*	3%	/	-12%
CCCCNc1nc(-c2ccccc2)c(C(=O)OCC)cc1C#N	-15%	-3	/	?	-29%
O=C(NCc1nc2ccccc2[nH]1)c1ccc(Cl)c(S(=O)(=O)N2CCCC2)c1	28%	-30	-8%[1.46 µM]	0%	?
O=C(NCc1ccco1)c1ccc2c(c1)N(Cc1c(F)cccc1Cl)C(=O)c1ccccc1S2	-2%	-26	-22%	/	-20%
Fc1ccc(NC(=S)N2CCCN(c3ccc(C(F)(F)F)cn3)CC2)c(F)c1	?	-80*	/	0.5µM*	/
Clc1ccc(-n2nnnc2-c2cnc3ccc(Cl)cc3c2-c2ccccc2)cc1	-25%	-16	-5%	?	-18%
CCOC(=O)C1CCCN(C(=O)c2ccc3c(c2)sc2nc(-c4cccc(OC)c4)cn23)C1 (stereo unspecified)	32µM*	/	-3%	/	-8%
COc1ccc(/C=N/NC(=O)c2[nH]c3ccc(Br)cc3c2-c2ccccc2)cc1	-18%	/	?	-59%	?
CCCN1CNc2c(c(=O)[nH]c(=S)n2CCc2cccc(Cl)c2)C1	/	/	-10%	/	-6%
COC(=O)c1cc(NS(=O)(=O)c2ccc(C)c3ccccc23)ccc1N1CCOCC1	46%	21	-6%	22µM*	-29%
CCOC(=O)Cc1csc(NC(=O)/C=C/c2ccc(Cl)cc2)n1	?	?	/	11µM*	/
Cc1ccc(CNC(=O)C2CCN(S(=O)(=O)c3c(C)noc3/C=C/N(C)C)CC2)cc1	20%	-17	/	18%	/
Cc1nc2cc(NC(=O)c3ccc(S(=O)(=O)N(C)c4ccccc4)cc3)ccc2o1	22µM*	-69*	-4%	6.3µM*	-10%
CCOC(=O)C1CCCN(C(=O)Cn2c(=O)cc(C)c3c(C)nn(C)c32)C1 (stereo unspecified)	?	-10	-11%	/	-6%
CCOC(=O)c1ccc(NC(=O)CCc2nc3cccnc3n2Cc2cccs2)cc1	-27%	37	-11%[7.34 µM]	/	-9%
CCOC(=O)c1ccccc1NC(=O)c1c(F)c(F)c(F)c(F)c1F	-25%	-5	/	10µM*	/
CCc1nc(CN2CCOc3ccc(C(O)C4CCCCC4)cc3C2)c(C)[nH]1 (stereo unspecified)	-10%	/	-25%	/	-24%
Cc1cc2c(cc1C)C(=O)C(Br)=C(N)C2=O	25%	-33	?	?	-8%
O=C(O)CCn1cc(/C=C2\NC(=S)N(c3ccccc3)C2=O)c(-c2ccc(Br)cc2)n1	-9%	-3	/	-17%	/
COc1ccc(C(=O)Nc2ccc(NC(=O)c3ccccn3)cn2)cc1	4%	-32	-23%	-20%	-6%
Cc1ccccc1NC(=O)Cc1nc(-c2c[nH]c(C(=O)N3CCCC3)c2)cs1	?	14	/	?	/
COc1cc(Cl)c(S(=O)(=O)NCCc2c(C)[nH]c3c(C)cccc23)cc1Cl	9%	14	-18%	/	-15%
